Results from PubChem BioAssay (NCATS).
Records with an inconclusive call do not appear. Active and inactive are the calls of the source. Unless noted, calls follow the shape of the dose curve; as a rule, active = well fitted curve in the direction sought with a large enough effect; inconclusive = small, poorly fitted or top-dose-only effect, or another doubt; inactive = no such curve, though single readings can be large; an effect the other way counts as inactive or inconclusive.

Key:
[1] = biological target: Lysosomal acid glucosylceramidase (Homo sapiens) (UniProt P04062); experiment: Glucocerebrosidase-p2 (AID 348; in the data active = potency below about 10 µM; also: potency is read from the fitted curve at half-maximal effect); details: purified GBA, blue fluorogenic substrate, 40 min
Summary of the method: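 Normal human glucocerebrosidase (0.2 nM) with blue fluorogenic substrate (80 uM final) in citrate/phosphate pH 5.9 with 10mM sodium taurocholate, 0.01% tween-20; 40 min RT, NaOH/glycine stop; fluorescence Ex 365/Em 440; AC50 from a titration from 0.6 nM upwards.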

[2] = biological target: Cytochrome P450 1A2 (Homo sapiens) (UniProt P05177); experiment: p450-cyp1a2 (AID 410; calls by dose curve; also: potency is read from the fitted curve at half-maximal effect)
Summary of the method: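 Luminescent demethylation readout: Luciferin-ME (100uM, equal to Km) turned over by 20nM CYP1A2 for 60 min at room temperature after NADPH regeneration addition, following 10 min compound preincubation. Normalization used 57 uM furafylline as full inhibition.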

[3] = NFAT Signaling Pathway (AID 444; active = well fitted curve in either direction with a large enough effect, not every such curve was filed as active;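 also: carbachol stimulus at about its EC50 of 1 µM final; % is scaled to controls: 0 for no effect and ±100 for the full control effect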); details: Jurkat NFAT-bla M1, carbachol, beta-lactamase ratio, 5 h; at 7.69 µM (top of the series) unless noted
Summary of the method: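 Read-out: CCF4 FRET ratio (460 nm/530 nm) after 1 h RT dye loading, used for %activity and AC50 from titration series. Cells: Jurkat NFAT-β-lactamase/M1 line, treated with compound plus 1 uM carbachol for 5 h, 37 °C.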

[4] = Stat Signaling Pathway (AID 446; active = well fitted curve in either direction with a large enough effect, not every such curve was filed as active;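 also: ME-180 cervical cancer cells given 40 pM IL-6 alongside compound; SIE-controlled beta-lactamase reporter measured as 460/530 nm FRET emission ratio; % is scaled to controls: 0 for no effect and ±100 for the full control effect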); details: ME-180 SIE beta-lactamase reporter, IL-6 stimulated, 5 h; at 7.69 µM (top of the series) unless noted
Summary of the method: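 FRET read-out (405 nm excitation, 460/530 nm emission) of a beta-lactamase reporter under a STAT-inducible element in ME-180 cervical carcinoma cells. Cells with compound receive 40 pM IL-6 for 5 h. Values are normalised to AC90 stimulation and AC90 JAK-inhibitor controls.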

[5] = biological target: Glucocorticoid receptor (Homo sapiens) (UniProt P04150); experiment: GR-GFP Redistribution (AID 450;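 active = compounds whose dose series gives a full or clear partial fitted curve of increased nuclear translocation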; also: potency is read from the fitted curve at half-maximal effect); details: U2OS GR-GFP nuclear translocation, laser cytometry, 2 h
[6] = biological target: Glucocorticoid receptor (Homo sapiens) (UniProt P04150); experiment: GR-EFC Redistribution (AID 451; calls by dose curve; also: potency is read from the fitted curve at half-maximal effect); details: CHO-K1 GR-EFC translocation, beta-gal luminescence, 2 h
Summary of the method: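 Translocation of GR-ED fusion to nuclear EA restores b-gal, read by luminescence after 1 h room-temperature detection. Engineered CHO-K1 biosensor cells, 1,000/well, exposed 2 h at 37 C to titrations up to 46 uM final.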

[7] = biological target: 3',5'-cyclic-AMP phosphodiesterase 4B (Homo sapiens) (UniProt Q07343); experiment: qHTS Assay for Inhibitors of PDE-IV (AID 607; active = well fitted activation curve with a large enough effect in the main read-out, with a control signal flat, not every such curve was filed as active; also: % of control where 0% means no effect)
Summary of the method: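 Cell-based read-out of cAMP via a modified cyclic nucleotide-gated channel and membrane potential dye (535/590 nm) in HEK293 cells expressing PDE4 endogenously. Compounds tested up to 22.9 uM final; 100 uM RO 20-1724 reference.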

[8] = biological target: Cytochrome P450 3A4 (Homo sapiens) (UniProt P08684); experiment: qHTS Assay for Activators of Cytochrome P450 3A4 (AID 885); also: nearly all actives have a fitted effect of over 65% in size
Summary of the method: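 Luminescent readout of luciferin formed from 25 uM Luciferin-PPXE (KM level) by 20 nM CYP3A4 in 200 mM KPO4, with 60 min NADPH-driven reaction at room temperature after 10 min compound exposure. Ketoconazole (57 uM) defined 100% inhibition.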

[9] = biological target: Cytochrome P450 2C19 (Homo sapiens) (UniProt P33261); experiment: qHTS Assay for Inhibitors and Substrates of Cytochrome P450 2C19 (AID 899); also: % is scaled to controls: 0 for no effect and ±100 for the full control effect; nearly all actives have a fitted effect of over 60% in size
Summary of the method: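 5nM enzyme + 10uM Luciferin-H EGE (=KM), 50mM KPO4; cpd pin-transferred, 10 min 37C; NADPH regen, 60 min 37C; stopped w/ luciferin detection reagent, 20 min; luminescence. Normalized to 57uM ketoconazole (AC100).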

[10] = qHTS Assay for Lipid Storage Modulators (AID 1519; calls by dose curve); details: Drosophila S3 cells, BODIPY lipid droplet/cell ratio, laser cytometry, cells loaded with oleic acid; for activity change, negative = inhibition: at 57.5 µM (top of the series)
Summary of the method: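 Cells seeded at 5,000 per well were treated with compounds over a concentration series and loaded with oleic acid (400 uM, as added). Lipid droplet fluorescence (488 nm excitation, 500-530 nm channel) was read by laser-scanning cytometry and normalized to 20 uM Triacsin C.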

[11] = biological target: Dual specificity protein kinase CLK4 (Homo sapiens) (UniProt Q9HAZ1); experiment: qHTS Assay for Inhibitors of CDC-like Kinase 4 (Kinase-Glo Assay) (AID 1770); also: nearly all actives have a fitted effect of over 65% in size; also: potency is read from the fitted curve at half-maximal effect
Summary of the method: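 Readout: Kinase-Glo luminescence from ATP left after a 4.5 h room-temperature reaction of 25 nM Clk4 with 100 uM RS peptide and 1 uM ATP (final). Buffer: 25 mM Tris pH 7.5, 10 mM MgCl2.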

[12] = biological target: Dual specificity protein kinase CLK4 (Homo sapiens) (UniProt Q9HAZ1); experiment: qHTS Assay for Inhibitors of CDC-like Kinase 4 (ADP-FP Assay) (AID 1795); also: nearly all actives have a fitted effect of over 60% in size; also: potency is read from the fitted curve at half-maximal effect
Summary of the method: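 FP readout: Orange Transcreener ADP2 tracer (4 nM) plus ADP antibody, read after 30 min at room temperature. Kinase step: 6.25 nM Clk4, 100 uM RS peptide, 1 uM ATP, pH 7.5, 1 h.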

[13] = biological target: Ubiquitin carboxyl-terminal hydrolase 1 (Homo sapiens) (UniProt O94782); experiment: Inhibitors of USP1/UAF1: Pilot qHTS (AID 504865);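 also: rhodamine fluorescence freed from ubiquitin-rhodamine substrate followed over time; top concentration of the series differs between compounds; % is scaled to controls: 0 for no effect and ±100 for the full control effect; nearly all actives have a fitted effect of over 35% in size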
Summary of the method: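 1nM USP1/UAF1 + cpd, 15 min RT; start w/ Ub-Rho 150nM final; kinetic FL 480/540 nm, 6 reads q60 s. Buffer 50mM HEPES pH 7.8, 0.5mM EDTA, 1mM TCEP, 0.01% Tween-20, 0.1 mg/ml BSA.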

[14] = AP1 Signaling Pathway (AID 357; active = well fitted curve in either direction with a large enough effect, not every such curve was filed as active;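 also: ME-180 reporter cells stimulated with EGF at its EC50 level; % is scaled to controls: 0 for no effect and ±100 for the full control effect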); details: ME-180 (cervical carcinoma) AP-1-bla reporter, EGF-induced, beta-lactamase ratio, 5 h; at 7.69 µM (top of the series) unless noted
Summary of the method: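 AP-1-bla ME-180 cells, Opti-MEM + 0.5% dialyzed FBS, plated overnight 37 °C. Cpd titration + EC50 EGF, 5 h 37 °C. CCF4 2.5 h RT; ex 405, em 460/530 ratio → %activity, AC50.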

[15] = biological target: Mitogen-activated protein kinase 10 (Mus musculus) (UniProt Q61831); experiment: JNK3 AlphaScreen Assay (AID 530; active = well fitted curve in either direction with a large enough effect, not every such curve was filed as active;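 also: kinase came from lysate of stimulated human HepG2 cells; signal reports phosphorylation of biotinylated GST-cJun 1-79 at Ser73 with 10 µM ATP; % is scaled to controls: 0 for no effect and ±100 for the full control effect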)
Summary of the method: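 qHTS titrations with 15 min compound pre-incubation before adding ATP (10 uM final). Read-out: AlphaScreen of Ser73-phosphorylated biotin-GST-cJun using HepG2 lysate JNK3 activated by IL-1β and TNFα.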

[16] = biological target: Dual specificity protein kinase CLK4 (Homo sapiens) (UniProt Q9HAZ1); experiment: qHTS Assay for Inhibitors of CDC-like Kinase 4 (ADP-Glo Assay) (AID 1771); also: nearly all actives have a fitted effect of over 70% in size; also: potency is read from the fitted curve at half-maximal effect
Summary of the method: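 ADP production was read by ADP-Glo luminescence after residual ATP depletion, following 1 h room-temperature reaction of 25 nM Clk4, 1 uM ATP and 100 uM RS peptide with MgCl2, EGTA, DTT and Triton X-100.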

[17] = biological target: Cytochrome P450 3A4 (Homo sapiens) (UniProt P08684); experiment: qHTS Assay for Inhibitors and Substrates of Cytochrome P450 3A4 (AID 884); also: potency is read from the fitted curve at half-maximal effect; nearly all actives have a fitted effect of over 50% in size
Summary of the method: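 Luminescent readout of luciferin produced by CYP3A4 (20 nM) dealkylation of Luciferin-PPXE, 25 uM (its KM). NADPH-driven reaction ran 60 min at RT after 10 min compound preincubation; data scaled to 57 uM ketoconazole as 100% inhibition.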

[18] = measured here: cell count channel max response
[19] = measured here: lipid channel max response

Sequence of 3',5'-cyclic-AMP phosphodiesterase 4B (Homo sapiens) (Q07343 whole entry, looked up): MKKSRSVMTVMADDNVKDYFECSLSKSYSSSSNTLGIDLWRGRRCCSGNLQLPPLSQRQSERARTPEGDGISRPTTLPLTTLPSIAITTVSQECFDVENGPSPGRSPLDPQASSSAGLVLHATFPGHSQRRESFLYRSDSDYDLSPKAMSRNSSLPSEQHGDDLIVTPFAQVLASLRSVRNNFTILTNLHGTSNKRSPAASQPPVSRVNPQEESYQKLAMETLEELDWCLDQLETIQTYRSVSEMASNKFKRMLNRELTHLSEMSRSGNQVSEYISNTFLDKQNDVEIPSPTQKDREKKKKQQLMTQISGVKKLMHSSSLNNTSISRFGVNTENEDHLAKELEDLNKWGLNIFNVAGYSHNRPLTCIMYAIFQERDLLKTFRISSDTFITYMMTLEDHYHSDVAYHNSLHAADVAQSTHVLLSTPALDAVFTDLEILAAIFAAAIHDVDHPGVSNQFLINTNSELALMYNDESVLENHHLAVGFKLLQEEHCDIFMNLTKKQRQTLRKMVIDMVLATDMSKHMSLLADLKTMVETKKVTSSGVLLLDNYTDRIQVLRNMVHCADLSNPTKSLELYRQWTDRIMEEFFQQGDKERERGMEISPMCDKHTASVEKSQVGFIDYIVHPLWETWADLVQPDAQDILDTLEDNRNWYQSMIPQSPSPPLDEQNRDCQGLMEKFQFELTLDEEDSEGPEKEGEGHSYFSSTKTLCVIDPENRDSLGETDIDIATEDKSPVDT
Sequence of Ubiquitin carboxyl-terminal hydrolase 1 (Homo sapiens) (O94782 whole entry, looked up): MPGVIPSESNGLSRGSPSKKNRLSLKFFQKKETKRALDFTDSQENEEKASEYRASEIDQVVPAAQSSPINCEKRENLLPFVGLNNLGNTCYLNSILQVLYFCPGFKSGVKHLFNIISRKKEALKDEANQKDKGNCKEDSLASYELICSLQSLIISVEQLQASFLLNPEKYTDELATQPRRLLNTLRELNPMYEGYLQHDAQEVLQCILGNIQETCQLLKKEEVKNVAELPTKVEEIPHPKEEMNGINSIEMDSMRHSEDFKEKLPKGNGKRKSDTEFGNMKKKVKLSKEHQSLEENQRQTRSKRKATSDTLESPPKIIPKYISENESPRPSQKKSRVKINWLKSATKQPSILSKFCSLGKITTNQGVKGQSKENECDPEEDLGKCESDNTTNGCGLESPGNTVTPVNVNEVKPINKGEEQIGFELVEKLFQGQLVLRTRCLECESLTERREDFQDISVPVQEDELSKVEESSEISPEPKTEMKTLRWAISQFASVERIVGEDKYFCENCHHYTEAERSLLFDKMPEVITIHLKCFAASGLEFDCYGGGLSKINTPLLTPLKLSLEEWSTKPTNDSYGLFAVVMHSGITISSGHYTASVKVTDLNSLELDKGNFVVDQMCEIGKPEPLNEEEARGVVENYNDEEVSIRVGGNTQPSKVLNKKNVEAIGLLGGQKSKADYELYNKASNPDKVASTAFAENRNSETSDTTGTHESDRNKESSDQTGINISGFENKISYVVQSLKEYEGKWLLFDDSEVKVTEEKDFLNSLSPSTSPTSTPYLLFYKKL
Sequence of Cytochrome P450 3A4 (Homo sapiens) (P08684 whole entry, looked up): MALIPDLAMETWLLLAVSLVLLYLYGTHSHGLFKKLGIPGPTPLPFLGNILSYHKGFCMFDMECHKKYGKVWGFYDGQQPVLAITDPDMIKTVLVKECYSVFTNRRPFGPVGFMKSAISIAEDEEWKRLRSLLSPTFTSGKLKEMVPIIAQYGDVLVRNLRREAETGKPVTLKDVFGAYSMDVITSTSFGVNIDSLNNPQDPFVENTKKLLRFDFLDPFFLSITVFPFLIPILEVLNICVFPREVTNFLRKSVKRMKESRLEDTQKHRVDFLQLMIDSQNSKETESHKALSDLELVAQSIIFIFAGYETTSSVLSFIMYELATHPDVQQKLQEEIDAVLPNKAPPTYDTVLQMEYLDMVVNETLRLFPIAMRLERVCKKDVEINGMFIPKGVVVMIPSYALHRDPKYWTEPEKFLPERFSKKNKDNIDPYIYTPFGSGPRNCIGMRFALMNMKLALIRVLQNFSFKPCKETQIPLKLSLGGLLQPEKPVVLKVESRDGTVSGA
Sequence of Dual specificity protein kinase CLK4 (Homo sapiens) (Q9HAZ1 whole entry, looked up): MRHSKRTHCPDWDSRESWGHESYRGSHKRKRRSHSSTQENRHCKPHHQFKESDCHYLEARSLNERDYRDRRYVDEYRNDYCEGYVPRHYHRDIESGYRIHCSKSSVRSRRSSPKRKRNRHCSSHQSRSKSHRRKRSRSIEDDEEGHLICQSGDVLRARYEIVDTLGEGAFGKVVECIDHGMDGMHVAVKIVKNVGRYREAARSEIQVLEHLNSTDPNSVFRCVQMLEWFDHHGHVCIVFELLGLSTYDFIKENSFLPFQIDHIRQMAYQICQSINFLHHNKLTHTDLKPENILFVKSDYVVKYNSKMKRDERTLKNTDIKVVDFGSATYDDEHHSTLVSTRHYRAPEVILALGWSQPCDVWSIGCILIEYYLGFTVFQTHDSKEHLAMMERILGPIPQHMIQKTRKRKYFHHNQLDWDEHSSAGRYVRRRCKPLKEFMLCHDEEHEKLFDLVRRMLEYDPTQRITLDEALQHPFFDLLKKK
Sequence of Cytochrome P450 1A2 (Homo sapiens) (P05177 whole entry, looked up): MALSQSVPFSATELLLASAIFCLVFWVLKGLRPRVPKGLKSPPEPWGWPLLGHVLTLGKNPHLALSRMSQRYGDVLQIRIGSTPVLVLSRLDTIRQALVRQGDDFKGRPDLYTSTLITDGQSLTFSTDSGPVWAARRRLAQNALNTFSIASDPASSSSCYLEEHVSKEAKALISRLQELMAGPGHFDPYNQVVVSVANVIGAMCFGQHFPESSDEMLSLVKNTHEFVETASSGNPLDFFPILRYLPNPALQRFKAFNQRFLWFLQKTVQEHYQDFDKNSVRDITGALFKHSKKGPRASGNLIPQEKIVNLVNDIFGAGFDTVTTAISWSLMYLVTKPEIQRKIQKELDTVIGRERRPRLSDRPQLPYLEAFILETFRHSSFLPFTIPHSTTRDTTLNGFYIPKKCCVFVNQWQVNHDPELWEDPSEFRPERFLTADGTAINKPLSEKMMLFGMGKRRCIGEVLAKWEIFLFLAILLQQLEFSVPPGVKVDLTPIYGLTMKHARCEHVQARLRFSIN
Sequence of Lysosomal acid glucosylceramidase (Homo sapiens) (P04062 whole entry, looked up): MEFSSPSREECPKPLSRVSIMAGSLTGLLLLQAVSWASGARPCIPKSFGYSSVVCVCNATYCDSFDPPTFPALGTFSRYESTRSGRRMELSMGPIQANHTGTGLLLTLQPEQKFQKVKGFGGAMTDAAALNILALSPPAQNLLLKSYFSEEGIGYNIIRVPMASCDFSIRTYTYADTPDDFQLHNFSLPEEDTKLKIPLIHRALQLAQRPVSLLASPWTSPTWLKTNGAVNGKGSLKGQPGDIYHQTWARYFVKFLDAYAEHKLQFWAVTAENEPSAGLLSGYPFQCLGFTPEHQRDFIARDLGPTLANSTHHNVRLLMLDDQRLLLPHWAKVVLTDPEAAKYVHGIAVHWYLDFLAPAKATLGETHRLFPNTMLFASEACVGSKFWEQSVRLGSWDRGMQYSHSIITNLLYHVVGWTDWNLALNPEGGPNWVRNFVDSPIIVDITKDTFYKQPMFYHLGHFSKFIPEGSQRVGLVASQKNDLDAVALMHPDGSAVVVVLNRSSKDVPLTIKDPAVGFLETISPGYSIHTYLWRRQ
Sequence of Glucocorticoid receptor (Homo sapiens) (P04150 whole entry, looked up, the tested form may be a part): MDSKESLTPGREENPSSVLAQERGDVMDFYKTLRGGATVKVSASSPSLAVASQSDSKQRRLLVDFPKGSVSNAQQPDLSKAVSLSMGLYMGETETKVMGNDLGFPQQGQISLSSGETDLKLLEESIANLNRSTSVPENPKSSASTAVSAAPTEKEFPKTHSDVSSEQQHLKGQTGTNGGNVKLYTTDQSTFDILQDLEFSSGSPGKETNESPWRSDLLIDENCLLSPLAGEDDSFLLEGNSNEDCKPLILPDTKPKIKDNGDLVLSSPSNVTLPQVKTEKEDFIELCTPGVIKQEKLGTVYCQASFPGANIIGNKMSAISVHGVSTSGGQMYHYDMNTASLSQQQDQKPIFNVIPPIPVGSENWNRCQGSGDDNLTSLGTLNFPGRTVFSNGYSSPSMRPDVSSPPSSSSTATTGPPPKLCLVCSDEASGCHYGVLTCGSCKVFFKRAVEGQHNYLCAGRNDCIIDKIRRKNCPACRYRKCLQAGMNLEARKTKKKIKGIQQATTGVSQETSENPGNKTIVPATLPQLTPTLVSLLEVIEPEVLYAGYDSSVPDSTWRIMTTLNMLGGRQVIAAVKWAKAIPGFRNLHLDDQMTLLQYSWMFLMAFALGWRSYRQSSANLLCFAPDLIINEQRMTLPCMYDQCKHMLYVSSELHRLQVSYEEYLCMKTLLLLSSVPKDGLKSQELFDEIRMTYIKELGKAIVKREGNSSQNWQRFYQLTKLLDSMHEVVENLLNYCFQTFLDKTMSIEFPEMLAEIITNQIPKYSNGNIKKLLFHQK
Sequence of Cytochrome P450 2C19 (Homo sapiens) (P33261 whole entry, looked up): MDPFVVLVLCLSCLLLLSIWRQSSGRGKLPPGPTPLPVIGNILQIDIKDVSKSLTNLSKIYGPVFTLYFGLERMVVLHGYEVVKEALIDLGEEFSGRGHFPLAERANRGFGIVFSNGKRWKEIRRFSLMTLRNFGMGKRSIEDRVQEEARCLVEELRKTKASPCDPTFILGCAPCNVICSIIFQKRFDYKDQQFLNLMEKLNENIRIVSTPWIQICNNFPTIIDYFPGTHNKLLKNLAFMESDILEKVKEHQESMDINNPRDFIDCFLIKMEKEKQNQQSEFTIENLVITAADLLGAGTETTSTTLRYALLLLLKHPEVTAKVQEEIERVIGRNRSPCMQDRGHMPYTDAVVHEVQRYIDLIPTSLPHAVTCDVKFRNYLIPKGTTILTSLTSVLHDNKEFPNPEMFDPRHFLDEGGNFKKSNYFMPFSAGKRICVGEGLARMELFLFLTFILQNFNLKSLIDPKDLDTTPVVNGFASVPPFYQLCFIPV

SMILES | Potency [1] | Potency [2] | activity change, negative = inhibition [3] | activity, negative = inhibition [4] | Potency [5] | Potency [6] | Potency [7] | Potency [8] | Potency [9] | activity change, negative = inhibition [10] | max response [10, 18] [%] | max response [10, 19] [%] | Potency [11] | Potency [12] | Potency [13] | activity change, negative = inhibition [14] | Potency [15] | Potency [16] | Potency [17]
COc1cccc(Nc2ncc3ncc(=O)n(C)c3n2)c1 | > 11.4 µM (inactive) | 1.58 µM (active) | 0.44% (inactive) | -17.5% (inactive) | > 9.22 µM (inactive) | > 46 µM (inactive) | inactive | inactive | inactive | 4.86% (inactive) | 11.1 | 14.9 | 0.891 µM (active) | 0.708 µM (active) | inactive |  |  |  | 
O=c1c(-c2cccs2)nc2cnc(N3CCNCC3)nc2n1C1CC1 | > 11.4 µM (inactive) | 2 µM (active) | 0.706% (inactive) | 14.5% (inactive) | > 9.22 µM (inactive) | > 46 µM (inactive) | inactive | inactive |  | 1.95% (inactive) | 1.24 | -0.825 | inactive | inactive | inactive | 5.15% (inactive) | inactive |  | 
COc1ccccc1-c1ccc2ncnc(NCCNC(C)=O)c2c1 |  | 5.01 µM (active) | 3.1% (inactive) | -8.48% (inactive) | > 46 µM (inactive) | > 46 µM (inactive) | inactive | inactive |  | 1.76% (inactive) | -6.93 | -7.23 | 11.2 µM (active) |  | inactive | 11.9% (inactive) | inactive | 15.8 µM (active) | 
COc1ccccc1CNc1ncnc2ccc(-c3ccoc3)cc12 |  | 2.51 µM (active) | -7.72% (inactive) | -21.5% (inactive) | > 46 µM (inactive) | > 46 µM (inactive) |  | inactive |  | -10.7% (inactive) | 20 | 4.99 | 0.251 µM (active) | 0.141 µM (active) | inactive |  | inactive | 0.316 µM (active) | 
N#Cc1cccc(-c2ccc3ncnc(NCCN4CCOCC4)c3c2)c1 | > 11.4 µM (inactive) |  | 19.4% (inactive) |  | > 46 µM (inactive) | > 46 µM (inactive) | inactive |  |  | 4.75% (inactive) | 5.88 | 7.51 | 12.6 µM (active) |  | inactive | 1.43% (inactive) | inactive | 8.91 µM (active) | 
Cc1ccccc1-c1ccc2ncnc(N3CCN(C)CC3)c2c1 | > 11.4 µM (inactive) | 3.16 µM (active) | -10.1% (inactive) | -2.42% (inactive) | > 46 µM (inactive) | > 46 µM (inactive) |  | inactive |  | -2.02% (inactive) | 10.5 | -2.94 |  |  | inactive | 25.8% (inactive) | inactive | 31.6 µM (active) | 3.98 µM (active)
Cc1nc2cnc(Nc3ccccc3)nc2n(C[C@H]2CCCO2)c1=O | > 11.4 µM (inactive) |  | 9.56% (inactive) | -15.1% (inactive) | > 9.22 µM (inactive) | > 46 µM (inactive) | inactive | inactive |  | -5.71% (inactive) | -3 | -12.3 |  |  | inactive | -11% (inactive) | inactive | 22.4 µM (active) | 
COc1ccc(CNc2ccnc(-c3ccccc3CN(C)C)n2)c(OC)c1 |  | 15.8 µM (active) | -25.3% (inactive) | 9.04% (inactive) | > 46 µM (inactive) | > 46 µM (inactive) |  | inactive |  | 3.1% (inactive) | 26.9 | 28.6 |  | inactive | inactive | 5.22% (inactive) | inactive | inactive | 5.01 µM (active)
CN(C)Cc1ccccc1-c1cc(NCc2cccs2)ncn1 | > 11.4 µM (inactive) | 25.1 µM (active) |  | 1.42% (inactive) | > 46 µM (inactive) | > 46 µM (inactive) | inactive | inactive |  | 3.12% (inactive) | 23.4 | 25.3 | inactive |  | inactive | 9.46% (inactive) | inactive | inactive | 
COCCn1c(=O)c(C)nc2cnc(Nc3cccc(OC)c3)nc21 | > 11.4 µM (inactive) | 1 µM (active) | 5.07% (inactive) | -7.83% (inactive) | > 9.22 µM (inactive) | > 46 µM (inactive) | inactive | inactive |  | -6.39% (inactive) | -14.8 | -22.1 | 15.8 µM (active) |  | inactive | 7.44% (inactive) | inactive | 25.1 µM (active) | 
CN1CCN(c2ncc3nc(-c4cn(C)c5ccccc45)c(=O)n(C)c3n2)CC1 | > 11.4 µM (inactive) | 31.6 µM (active) | 11.3% (inactive) | 12.5% (inactive) | > 9.22 µM (inactive) | > 46 µM (inactive) | inactive | inactive |  | 2.17% (inactive) | 7.27 | 7.8 | inactive | inactive | inactive | -20.2% (inactive) | inactive |  | 
